In PubChem BioAssay AID504727 (Broad Institute, 2011):
Values without a mark were called inactive. Calls of active or inactive are those of the source.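 Rule for the calls: active = fitted half-maximal concentration AC50 at or below ten times the highest valid tested dose, with signal falling as DNA is displaced (actives reach about 34 µM in these data); inconclusive = flat fit at moderate signal loss, or poor fit quality; inactive = the rest, including signal rising instead of falling.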

Experiment: DNA intercalators displacing acridine orange, dose response, artefact control for KSHV LANA DNA-binding inhibitor project, biochemical, fluorescence polarization, cherry-picked samples, set 2 (AID 504727);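 for activity change, negative = DNA displacement: 0% = median of neutral control wells and -100% = mitoxantrone positive control wells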
Details: AC50: Acridine orange-DNA displacement; series mostly up to 35 µM; activity change, negative = DNA displacement: at the top concentration

Row | Compound | activity change, negative = DNA displacement | AC50
1 | O=C(O)CC1(CC(=O)NCc2ccncc2)CCCCC1 | 2.56% | –
2 | Cc1sc2nnn(CC(=O)N3CCN(C(=O)c4ccco4)CC3)c(=O)c2c1C | -0.188% | –
3 | CC(=O)N(C(C)=O)N1C(=O)c2cccc3c(N4CCOCC4)ccc(c23)C1=O | 10.5% | –
4 | CC(C(=O)Nc1ccccc1)N1C(=O)c2ccccc2C1=O (stereo not drawn) | -2.9% | –
5 | N#C/C(=C\c1ccc(-c2ccccc2[N+](=O)[O-])o1)C(N)=O | 2.11% | –
6 | Cc1ccc(C(CC(=O)N2CCCCC2)c2ccccc2)c(O)c1C (stereo not drawn) | 2.77% | –
7 | O=C(c1cnn2c(-c3ccccc3)cc(-c3ccccc3)nc12)N1CCN(Cc2ccccc2)CC1 | 5.71% | –
8 | CN(c1ccccc1)S(=O)(=O)c1cccc(NS(=O)(=O)c2cccc(C(=O)O)c2)c1 | -1.7% | –
9 | O=c1ccc2cc3c4c(c2o1)CCCN4CCC3 | – | 15.1 µM (active)
10 | Cc1noc(C)c1-c1nc(CSc2ccccc2)no1 | 5.12% | –
11 | Cc1cc(N)ccc1N=Nc1c(C)n(C)n(-c2ccccc2)c1=O | 3.39% | –
12 | O=C1c2cccc3c(O)ccc(c23)C(=O)N1c1ccc(Cl)cc1 | – | 2.95 µM (active)
13 | COc1ccc2noc3c2c1C(=O)c1ccccc1-3 | – | 0.241 µM (active)
14 | COC(=O)c1cccc(COC(=O)c2ccccc2NC(=O)c2ccco2)c1 | 5.3% | –
15 | CC(OC(=O)CCN1C(=O)C2CC=CCC2C1=O)C(=O)Nc1ccc(F)cc1 (stereo not drawn) | 2.67% | –
16 | CNC(=S)Nc1cccc(C(=O)OC)c1 | -2.26% | –
17 | O=C(COc1cccc(F)c1)Nc1nc(-c2cccnc2)cs1 | -0.97% | –
18 | Cc1cc2nc3c(=O)n(C4CCCCC4)c(=O)[nH]c3nc2cc1N | – | 10.6 µM (active)
